Hit rate of the full screen: of about 52,000 compounds, about 4,300 (8.3%) were called active. For the sample, actives were picked, then their nearest neighbours and some compounds at random. Unmarked numbers belong to inactive results. Rule as the data show it: active = survival mostly below about 52% (no sharp cut-off); inactive = mostly above about 56%.

This passage reports survival results from PubChem BioAssay AID463173 (ICCB-Longwood Screening Facility, Harvard Medical School, 2010).

The assay deals with DeltatarO mutant. Put plainly: S. aureus survival, RN4220 and DeltatarO strains – OD600, teichoic acid synthesis inhibitors, primary screen (AID 463173). The following applies: S. aureus RN4220 wild type/DeltatarO growth, OD600, 18 h, hits give low values, screened at 18.75 µg/mL (by protocol).
On to `O=C(Cn1c2[n+](c3ccccc31)CC(O)CS2)N1CCCCC1` (configuration not stated), for which the survival was 72%.
Consider `Cc1nn(C)c2c1c(-c1ccccc1)cc(=O)n2CC(=O)NC(C)(C)C`, for which the survival was 113%.
Consider `CC(c1ccccc1F)n1cc(C(=O)NCCCn2ccnc2)nn1` (configuration not stated), for which the survival was 96%.
Regarding `CCN(CC)C(=O)Cn1cc(SCC(=O)Nc2ccccc2C)c2ccccc21`, the survival is 74%.
`Cc1ccccc1Nc1sc(C(=O)c2ccc(F)cc2)c(N)c1C(=O)NCCc1ccccc1`: the survival was 81%.
Next, `O=C(NCCc1cccs1)c1ccc(Cn2c(SCc3ccccc3)nc3cccnc32)cc1`: 99%; `Cc1ccc[n+](CC(=O)c2cccs2)c1`: 106%.
As to `Cc1ccc(CN(C(=O)COc2ccc(C(C)C)cc2)C2CCS(=O)(=O)C2)o1` (configuration not stated), the survival was 87%.
Take `Cc1ccc(NC(=O)CSc2nc(-c3cccs3)cc(C(F)(F)F)n2)cc1C`: the survival was 155%.
For the compound `CCCCC(=O)Nc1cc(-c2nc3ccccc3o2)ccc1OC`, the survival was 7% (active).
To `CCOCCCN(Cc1ccco1)S(=O)(=O)c1cc2c(cc1C)NC(=O)CO2` belongs 64%.
To `CCN(CC)CCNC(=O)c1cn(CC)c2ccc(S(=O)(=O)N(C)C3CCCCC3)cc2c1=O` belongs 107%; to `CCC(C(=O)Nc1cc(OC)cc(OC)c1)n1nc(-c2ccc(C)c(C)c2)ccc1=O` (configuration not stated), 75%.
Consider `CCOC(=O)c1cnn(Cc2ccccc2)c1N`, for which the survival is 79%.
`CC(C)CCNC(=O)C(=O)Nc1c2c(nn1-c1ccccc1)CS(=O)(=O)C2`: the survival is 77%.
As for `Cc1ccc(-n2nc3ccc(NC(=O)c4oc5ccc(C)cc5c4C)cc3n2)cc1`, the survival is 38% (active).
On to `Cc1ccc(CNc2ncnc3c2cnn3-c2ccc(C)cc2C)cc1`, for which the survival was 77%.
As for `COc1ccc(C(=O)n2cnnc2N)cc1`, the survival was 103%.
With `O=C1CN=C(Nc2ccccc2Cl)N1Cc1ccccc1`, the survival was 110%.
Turning to `Cc1ccc(C(=O)Nc2ccc(S(=O)(=O)N(Cc3ccccc3)c3ccccc3)cc2)cc1`, the survival is 65%.
Turning to `COc1ccc(NC(=O)C2=C(C)Nc3nc(SCc4ccccc4C)nn3C2c2ccc(Br)cc2)cc1` (configuration not stated), the survival was 80%.
Turning to `Cc1sc(N)nc1-c1cccs1`, the survival is 96%.
For the compound `Cc1ccc(C(=O)c2cn(Cc3ccccc3F)c3cc4c(cc3c2=O)OCCO4)cc1`, the survival is 82%.
With `Cc1ccc(C)c(N2CCN(S(=O)(=O)c3ccc4c(c3)OCCO4)CC2)c1`, the survival was 76%.
Turning to `O=C(CCCCn1c(=O)c2ccccc2n(Cc2ccccc2F)c1=O)NCc1ccccc1Cl`, the survival was 97% (active).
In the case of `COC(=O)c1ccc(NC(=O)N2CCN(c3nnc(C)c4c(C)n(-c5ccccc5)nc34)CC2)cc1`, the survival is 65%.
Consider `COc1cccc(OCc2nc3ccccc3n2C)c1`, for which the survival was 57%.
In the case of `O=C(Cn1c(SCC(=O)Nc2ccc(F)cc2)nc2ccccc21)NCc1ccc(F)cc1`, the survival is 91%.
As to `Cc1c(Cl)cccc1NC(=O)c1cc(S(=O)(=O)N2CCCCC2)cn1C`, the survival is 99%.
Next, `CC(C(=O)Nc1cccc(N)c1)n1nnc2ccccc21` (configuration not stated): 65%; `CCOc1ccc(C2N3CC4(C(C)C)CN2CC(C(C)C)(C3)C4=O)cc1OC` (configuration not stated): 91%; `N#Cc1c(/N=C/N2CCCCC2)sc2c1CCCC2`: 80%.
Take `CCCc1ccc(-c2ccc(C(=O)Oc3ccc(Br)cc3)cc2)nc1`: the survival was 136%.
Consider `CCOCCc1nn2c(=O)cc(COC(=O)c3ccccc3NC(=O)c3cccs3)nc2s1`, for which the survival was 58%.
For `COc1cccc(CNC(=O)c2cc3cccc4c3n2CC(C)S4)c1OC` (configuration not stated), the survival is 84%.
To `CCOC(=O)c1sc2ccccc2c1S(=O)(=O)N1CCN(c2cc(C)ccc2C)CC1` belongs 100%; to `COc1ccccc1NC(=O)CN1C(=O)CCSc2ccccc21`, 89%.
On to `Cc1ccc2cc3cc(C(=O)N4CCN(c5ccc(Cl)cc5)CC4)oc3nc2c1`, for which the survival was 85%.
Regarding `CCOc1ccc(CNC(=O)c2ccc(NC(=O)c3nsc4ccccc34)cc2)cc1`, the survival was 79%.
On to `CCCOC(=O)c1c(-c2ccccc2)c(-c2ccccc2)nn(C)c1=O`, for which the survival was 60%.
Next, `CCOc1ccccc1NC(=O)CC(c1ccc(F)cc1)N1Cc2ccccc2C1=O` (configuration not stated): 99%; `NS(=O)(=O)c1ccc(CCNc2ncnc3c2cnn3-c2cccc(Cl)c2)cc1`: 93%; `CCOC(=O)c1ccc(NC(=O)c2c(NCc3ccc(OC)c(OC)c3OC)sc3c2CCC(C)C3)cc1` (configuration not stated): 123%.
As for `O=C(Nc1cc(F)ccc1F)C1COc2ccccc2C1` (configuration not stated), the survival was 69%.
For the compound `COc1cc(OC)c(NS(=O)(=O)c2cc3c(cc2C)NC(=O)CO3)cc1Cl`, the survival was 88%.
In the case of `COc1c(Cl)cc(C(=O)Nc2cc(-c3nc4ccccc4[nH]3)ccc2C)cc1Cl`, the survival was 49%.
Next, `Cc1ccc(C(C)C)c(OCC(O)CN2CCN(c3ccccc3F)CC2)c1` (configuration not stated): -5% (active).
With `CSc1ccc(NC(=O)C2CCN(c3ncccn3)CC2)cc1`, the survival is 110%.
On to `O=S(=O)(Nc1ccc(-c2ccc(N3CCCC3)nn2)cc1)c1cc(F)ccc1F`, for which the survival was 96%.
For the compound `COc1ccc(C)cc1NC(=O)Nc1cc(C(=O)NCc2ccc(C)cc2)ccc1N1CCCC1`, the survival is 82%.
For `Cc1ccc2[nH]cc(S(=O)(=O)c3ccc(C)c(C)c3)c(=O)c2c1`, the survival was 81%.
In the case of `Cc1cccc(NC(=O)C(=O)NCCc2csc(-c3ccc(F)cc3)n2)c1C`, the survival was 83%.
Consider `O=C(NCCc1ccccc1)c1ccc2c(c1)CCN2S(=O)(=O)c1ccccc1`, for which the survival was 38% (active).
For `COc1ccc(C2=NS(=O)(=O)N(C)C(C(=O)Nc3ccc(OC(F)(F)F)cc3)=C2)cc1`, the survival is 48% (active).
With `Cc1cc(Cl)nc(-c2ccccc2)n1`, the survival was 91%.
To `COc1ccc(C2C=C(c3ccc(C)cc3)Nc3c(C(=O)Nc4ccccc4)cnn32)cc1` (configuration not stated) belongs 53% (active).
As for `CCN(CC)S(=O)(=O)c1ccc(NC(=O)CCc2c(C)nc3cc(-c4ccc(Cl)cc4)nn3c2C)cc1`, the survival was 92%.
As to `CCOc1ccc(S(=O)(=O)n2nc(C)c(S(=O)(=O)N3CCCCCC3)c2C)cc1`, the survival was 115%.
With `CCCC(c1nnnn1Cc1ccccc1)N1CCN(c2ccccc2)CC1` (configuration not stated), the survival was 42% (active).
For `CC1C(=O)N2CCCc3cc(S(=O)(=O)N4CCC(C(N)=O)CC4)cc1c32` (configuration not stated), the survival is 0% (active).
For `O=S(=O)(Nc1ccc(O)cc1)c1cccs1`, the survival was 83%.
With `Cc1ccc(NC(=O)c2cc(S(=O)(=O)NCCc3ccc(Cl)cc3)ccc2F)cc1`, the survival was 80%.
To `O=C(Cn1c(SCC(=O)N2CCc3ccccc32)nc2ccccc21)NC1CC1` belongs 77%.
As for `COc1ccc(-c2noc(-c3ccc(N4CCCCC4)c([N+](=O)[O-])c3)n2)cc1`, the survival is 37% (active).
Turning to `Cc1ccc2nc(Cl)c3cc(C(=O)NCCCN(C)Cc4ccccc4)sc3c2c1`, the survival is -9% (active).
To `COc1ccc(-c2cnnn2-c2ccc(NC(=O)c3ccccc3OC)cc2)cc1` belongs 107%; to `CCOc1ccc(-c2nnc(SCC(=O)Nc3cccc(OC)c3)nc2-c2ccc(OCC)cc2)cc1`, 0% (active).
Next, `COc1cccc(-c2cc(C(=O)Nc3cccnc3Cl)no2)c1`: 61%; `COc1ccc2c(c1)CCc1sc(NC(=O)c3ccc(Cl)cc3)nc1-2`: 31% (active); `Cc1noc(-c2ccc(NC(C)c3ccccc3)c([N+](=O)[O-])c2)n1` (configuration not stated): 70%.
`COc1ccc(NC(=O)Cn2c(C)cc3ccccc3c2=O)c(OC)c1`: the survival is 59%.
As for `Cc1ccc(Cn2c(=O)n(CCc3ccc(Cl)cc3)c(=O)c3ccccc32)cc1`, the survival was 42% (active).
As to `COc1ccccc1C(=O)Nc1cc2c(cc1N1CCOCC1)n(C)c(=O)n2C`, the survival is 136%.
To `O=C(C1CCN(c2ncnc3c2nc2n3CCCCC2)CC1)N1CCN(c2cccc(Cl)c2)CC1` belongs 64%; to `Cc1cccc(N2CCN(c3ccc(NC(=O)c4ccccc4)cc3C(=O)O)CC2C)c1` (configuration not stated), 81%; to `Cc1ccc(Cl)cc1NC(=O)Cn1c(=O)n(C(C)C)c(=O)c2oc3ccccc3c21`, 51%.
Consider `Cc1ccc(S(=O)(=O)N2CCc3cc(C(=O)Nc4ccc(C)c(C)c4)ccc32)cc1`, for which the survival was 60%.
To `Cc1cc(Cl)ccc1OCCSc1nnc(-c2cccs2)o1` belongs 37% (active); to `Nc1ncc(S(=O)(=O)NCc2cccc(Cl)c2)cn1`, 74%; to `CC(Nc1ccc(-c2nc(-c3ccco3)no2)cc1[N+](=O)[O-])c1ccccc1` (configuration not stated), 100%.
`CN(C(=O)CSc1nc2ccc(NC(=O)COc3ccc(F)cc3)cc2s1)c1ccccc1`: the survival was 73%.
With `OC1(c2ccccc2)CCN(Cc2ccccc2)CC1`, the survival was 73%.
On to `Cc1ccc(NC(=O)CSc2nc3c(oc4ccccc43)c(=O)n2Cc2ccco2)cc1`, for which the survival was 70%.
Next, `c1ccc2c(c1)n1cnnc1c1nncn21`: 85%; `Cc1ccc(-c2nc3c(C)cccn3c2Nc2ccccc2C)s1`: 0% (active).
Regarding `CCN(CC)CCCNC(=O)CCc1c(C)nc2c(c1C)c(=O)n(C)c(=O)n2C`, the survival is 96%.
With `CC(C)Cc1nn2cc(-c3cccc(Br)c3)nc2s1`, the survival was 112%.
With `Cc1nc2c(cnn2-c2ccccc2)c(=O)n1-c1ccccc1`, the survival was 73%.
To `Cc1ccc(-n2c(=O)c3ccccc3n(CC(=O)Nc3cccc(C(F)(F)F)c3)c2=O)cc1` belongs 63%.
On to `COc1ccc(-c2[nH]c(-c3cccc(OC)c3)nc2SCC(=O)Nc2ccc3c(c2)OCO3)cc1`, for which the survival is 55%.
For the compound `CCCc1nc2sc3c(c2c(=O)n1N)CCCC3`, the survival is 97%.
Turning to `Cc1c(Cl)cccc1-n1ncc(C(=O)N2CCOCC2)c1C1CCN(C(=O)OC(C)(C)C)CC1`, the survival was 103%.
